Test results as given in PubChem BioAssay AID588335 (The Scripps Research Institute Molecular Screening Center, 2011).
The whole screen tested about 360,000 compounds, of which about 4,500 (1.2%) were called active. The entries come from a sample that favours actives as a whole. Unmarked numbers belong to inactive results. Rule as the data show it: active = inhibition above about 30%; inactive = the rest.

Test: inhibition of GDH and TPI enzymes – biochemical, absorbance, full deck, artefact control for M. tuberculosis FBA inhibitor project, primary screen (AID 588335);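 also: 0% = DMSO wells and 100% = wells lacking the enzyme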
Conditions: GDH-TPI coupled enzyme counterscreen, NADH absorbance; at 4.8 µM; active compounds read high

Row | Compound | inhibition
1 | COc1ccc(Cl)cc1C=CC=NNC(=O)c1ccncc1 | 50% (active)
2 | Cc1ccc(NC(=O)/C(=C/c2ccc([N+](=O)[O-])cc2)NC(=O)c2ccccc2)cc1 | 49.4% (active)
3 | O=C(N/N=C\c1ccc(-c2ccc(Cl)c(Cl)c2)o1)C(=O)N1CCCC1 | 14.3%
4 | CC(C)c1ccc(S(=O)(=O)N2CCN(C(=O)CN3C(=O)NC(C)(c4ccccc4)C3=O)CC2)cc1 (stereo not drawn) | -2.79%
5 | O=C(NNC1=NCCC1)c1cccc(S(=O)(=O)N2CCCCC2)c1 | 5.45%
6 | C=CCN1C(=O)C(Cc2cccc(Cl)c2)S/C1=N/N=C/c1ccco1 (stereo not drawn) | 17.9%
7 | Cc1ccccc1C(CC(=O)c1cccs1)C(C#N)C#N (stereo not drawn) | 0%
8 | CN1CCN(CCCNC(=O)c2cc3c(=O)oc4ccccc4c3s2)CC1 | 31.1% (active)
9 | C/C(=C(\C#N)C(=O)NCCCN1CCOCC1)N(C)C | 7.8%
10 | O=C(OCC(=O)N1CCCCCC1)c1cnc(Cl)c(Cl)c1 | -4.78%
11 | CCOC(=O)c1sc(NC(=O)C(CC)Sc2nccn2C)nc1C (stereo not drawn) | 10.2%
12 | CC(=O)c1ccc(Nc2nc(C(N)c3ccccc3Cl)cs2)cc1 (stereo not drawn) | 29.2%
13 | COc1cc(OC)c(NS(=O)(=O)c2cn(C)cn2)cc1Cl | -9.45%
14 | Cc1ccc(-n2ncc3c2CC(C)(C)CC3NC(=O)Cc2c(C)noc2C)cc1 (stereo not drawn) | 2.41%
15 | COC(=O)CSc1nnc(NC(=O)CCc2ccccc2)s1 | 3.45%
16 | CCOC(=O)c1c(NC(=S)SC)sc(C(=O)N2CCc3ccccc3C2)c1C | 1.83%
17 | CCCCCCCC(=O)OC(CN1CCCCCC1)CN1CCCC1=O (stereo not drawn) | 4.02%
18 | COc1cccc2[nH]c(C(=O)NCCc3ccccc3)cc12 | 2.15%
19 | NC(=O)CSc1nnc(NC(=O)c2ccc(Br)o2)s1 | 32.8% (active)
20 | COc1cc2cc(C(=O)N/N=C/c3cccc(OC)c3OC)[nH]c2cc1OC | 53.6% (active)
21 | O=C(NCc1ccccc1)C(c1ccccc1)N(C(=O)c1csnn1)c1ccc(F)cc1 (stereo not drawn) | -1.56%
22 | COc1ccc(C)cc1N(C(=O)Cn1nnc(-c2ccc(C)o2)n1)C(C(=O)NC1CCCC1)c1ccncc1 (stereo not drawn) | -13.4%

Row | Compound | inhibition
23 | O=C1C2CCCN2C(=O)N1CCCCN1CCN(c2cccc(C(F)(F)F)c2)CC1 (stereo not drawn) | 15.7%
24 | CCNC(=S)NNC(=O)c1ccc2ncccc2c1 | 7.57%
25 | CCOC(=O)c1sc(=S)n(-c2cccc(OC)c2)c1N | 33.3% (active)
26 | O=C(CNC(=O)OCc1ccccc1)Oc1cc2oc(=O)cc(-c3ccccc3)c2cc1Cl | 31.2% (active)
27 | Cc1c(C)c2c(OCC(=O)NCCCO)cc3c(c2oc1=O)CCC(C)(C)O3 | 15%
28 | COc1cc(C(=O)N/C(=C\c2cn(C)c3ccccc23)C(=O)N2CCOCC2)cc(OC)c1OC | 33.6% (active)
29 | CC(=O)c1ccc(Nc2nc(C(N)c3ccccc3)cs2)cc1 (stereo not drawn) | 32% (active)
30 | CC(C)CN(CC(C)C)C(=O)CN1c2cccc3cccc(c23)S1(=O)=O | -9.01%
31 | CCN1C(=O)[C@H]2[C@@H](c3ccccc3)N[C@]3(CCCN(Cc4ccc(C)cc4)C3=O)[C@H]2C1=O | -3.32%
32 | CC(=O)c1ccc(N2CCN(C(=O)C3CCN(S(=O)(=O)c4ccc5c(c4)CC(C)N5C(=O)C4CC4)CC3)CC2)cc1 (stereo not drawn) | 23.5%
33 | Cc1ccc(S(=O)(=O)N(NC2=NS(=O)(=O)c3ccccc32)C(=O)c2ccccc2)cc1 | 4.78%
34 | CCOc1ccc2[nH]c(=O)c(CN(CCCO)C(C)=O)cc2c1 | 10.1%
35 | OCCNc1nc2ccccc2n1-c1ncnc2sc3c(c12)CCC3 | 7.12%
36 | CCOC(=O)N1CCC(NC(=O)C(C)n2c3ccccc3c3cnn(C)c(=O)c32)CC1 (stereo not drawn) | 1.24%
37 | Cc1ccc(C(=O)N/C(=C/c2cccnc2)C(=O)O)cc1 | 1.45%
38 | CC(CNS(=O)(=O)c1ccc(Br)cc1)CN(C)C (stereo not drawn) | -2.58%
39 | C1=C(N2CCOCC2)/C(=C/c2nc3ccccc3[nH]2)CC1 | 34.8% (active)
40 | CC1(C)Cc2ccccc2-c2nnc(-c3cccc(O)c3)n21 | 3.02%
41 | O=C1CSC(=S)N1/N=C/c1ccc(O)c([N+](=O)[O-])c1 | 1.6%
42 | CC1(C)CC(=O)C(C2c3ccccc3S(=O)(=O)c3ccccc32)C(=O)C1 | 3.51%
43 | Cc1cccc(C)c1-n1c(C)cc(/C=C2\C(=O)NN(c3ccccc3)C2=O)c1C | 33% (active)
44 | O=C(NCC(=O)N1CCCCCCC1)c1ccccc1Cl | 9.24%

Row | Compound | inhibition
45 | CC1(C)CC(=O)C2=C(C1)Nc1cc(C(=O)c3ccccc3)ccc1NC2c1ccccn1 (stereo not drawn) | 32.1% (active)
46 | O=C(COc1cc(Cl)c(Cl)cc1Cl)NCCc1ccccn1 | 3.15%
47 | CN1CCC(=NNC(=O)CN(c2cccc(Cl)c2)S(C)(=O)=O)CC1 | 3.59%
48 | Cc1noc(C)c1CSc1nc2cc(S(=O)(=O)N3CCOCC3)ccc2o1 | 0%
49 | CCOc1ccc(/C=C(/NC(=O)c2ccccc2)C(=O)NCCC(=O)O)cc1 | 0.32%
50 | CCOC(=O)C1(Cc2ccccc2C)CCCN(C(=O)c2ccc(COC)o2)C1 (stereo not drawn) | 6.53%
51 | CCOC(=O)C1(CCOc2ccccc2)CCN(C(=O)c2cncs2)CC1 | 3.14%
52 | CCCc1ccc(-c2c(C)sc(NC(=O)c3ccnn3C)c2C#N)cc1 | 17.4%
53 | CSc1ccccc1NC(=O)c1cnc2sc(C)cn2c1=O | 32.6% (active)
54 | COc1ccc(/C=N/Nc2nc(-c3ccc(C)cc3)c(C#N)c(=O)[nH]2)cc1 | 10%
55 | COc1ccc(Cl)cc1C=CC=Nc1ccc(S(N)(=O)=O)cc1 | 5.17%
56 | O=C1C(=O)N(CCN2CCOCC2)C(c2cccc(Cl)c2)/C1=C(/O)c1ccc2c(c1)OCO2 (stereo not drawn) | 17.7%
57 | COc1cc(NC(=O)C2=CC(c3ccco3)=NS(=O)(=O)N2C)cc(OC)c1OC | 30.4%
58 | Cc1ccc(C(=O)Nc2c(C#N)c(C)c(C)n2Cc2ccccc2)cc1 | -3.02%
59 | COc1ccc(/C=C/C(=O)NC(=S)N2CCCC(C(N)=O)C2)cc1 (stereo not drawn) | 48.8% (active)
60 | NC(=O)c1nsc(C(=O)N(CCCN2CCOCC2)C(C(=O)NC2CCCCC2)c2ccc(Cl)cc2)c1N (stereo not drawn) | 3.02%
61 | COc1ccc(N2CCN(C(=O)CNS(=O)(=O)c3ccc(C)c(C)c3)CC2)cc1 | 10.1%
62 | CC(C)(C)NC(=O)COC(=O)c1cc(Br)ccc1Cl | -3.49%
63 | Cc1csc(Nc2ccc(Cl)cc2)[n+]1-c1ccc(Cl)cc1 | 2.24%
64 | CC1C(=O)Nc2ccccc2N1C(=O)c1c(F)cccc1F (stereo not drawn) | -1.38%
65 | O=C(N/N=C/c1c(O)n(C2CC2)c(=S)[nH]c1=O)c1ccccc1Cl | 40.6% (active)
66 | CCOc1cccc2cc(C(=O)OCC(=O)Nc3c(C)cccc3CC)c(=O)oc12 | 11.9%

Row | Compound | inhibition
67 | CN(C(=O)CCNC(=O)Cn1ccc2ccccc2c1=O)c1ccc(Br)cc1 | 1.56%
68 | O=C(CN1C(=O)S/C(=C\c2ccccc2F)C1=O)NCCCn1ccnc1 | 33.6% (active)
69 | O=C(/C=C/c1ccc2c(c1)OCCO2)c1ccc(O)cc1 | 37.5% (active)
70 | Cc1ccc(CNC(=O)CC(NC(=O)c2ccccc2)c2ccccc2)cc1 (stereo not drawn) | -12.7%
71 | CCN(CC)CCNc1nc(-c2ccc(OC(F)F)cc2)c(C)s1 | 2.11%
72 | COc1ccc(Cn2cc(CN3CCS(=O)(=O)N(Cc4ccc(-c5cccc(Cl)c5)cc4)C(C)C3=O)nn2)cc1 (stereo not drawn) | 12.3%
73 | CN1C(=O)c2ccc(NC(=O)c3c(F)c(F)c(F)c(F)c3F)cc2C1=O | 10.2%
74 | CC(C(=O)NC1CCCCC1)N1C(=O)c2cccc3cccc1c23 (stereo not drawn) | 8.59%
75 | O=C(COC(=O)/C=C/c1ccc2c(c1)OCO2)NC1CCS(=O)(=O)C1 (stereo not drawn) | 23.7%
76 | CCN(CC)c1ccc(C(=O)NNC(=O)CCc2nc3ccccc3c(=O)[nH]2)cc1 | 30.9% (active)
77 | Cc1c(C(=O)NCCCc2ccccc2)cccc1[N+](=O)[O-] | 10%
78 | O=Cc1cn(CCOc2ccc(F)cc2)c2ccccc12 | 7.08%
79 | CC(C)Oc1ccc(C2NC(=O)NC2=O)cc1 (stereo not drawn) | 1.41%
80 | CN(C(=O)c1cccc(NC(=O)Cc2ccc([N+](=O)[O-])cc2)c1)C1CCC1 | 6.17%
81 | CCCCn1c(N)c(N(CCC(C)C)C(=O)COC(=O)c2ccc(CC)cc2)c(=O)[nH]c1=O | 9.06%
82 | Nc1ncnc(Nc2cccc(Cl)c2Cl)n1 | 6.09%
83 | O=C(O)c1ccc(N/N=C/c2ccc3ncccc3c2)cc1 | 34% (active)
84 | CC1C(=O)N2CCCc3cc(S(=O)(=O)NCc4ccc(F)cc4)cc1c32 (stereo not drawn) | 6.01%
85 | COc1cc(/C=C/C(=O)OCC(=O)N2CCOCC2)ccc1OCC#N | 5.68%
86 | O=C1COc2ccc(C(=O)COC(=O)c3cccnc3Cl)cc2N1 | 1.57%
87 | O=C(c1ccco1)N1CCN(Cc2cccc(C(F)(F)F)c2)CC1 | -0.77%
88 | Cc1ccccc1N1CC(C(=O)Nc2ccc3c(c2)OCO3)CC1=O (stereo not drawn) | 7.55%
